The source made the active and inactive calls. Unless noted, the rule behind the calls is not given here.
Tests used:
[1] = resazurin metabolic signal in HepG2 cells – cell-based, resazurin fluorescence, 24 h, PK04 Diversity Set, profiling panel (AID 1172); conditions: HepG2 viability, higher = more signal
[2] = budding yeast growth changes without added modifier – OD600, strain BY4716, 24 h, basal condition, primary screen (AID 1173); conditions: S. cerevisiae BY4716 growth, OD600, 24 h; higher = more signal, called active from +8 up or from −8 down
[3] = viability profiling in MM1S myeloma cells – cell-based, resazurin fluorescence, basal, 24 h, PK04 Diversity Set, profiling panel (AID 1174); conditions: higher = more signal, called active from +8 up or from −8 down;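 note: MM1S multiple myeloma cell line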
[4] = molecular target: Dihydroorotate dehydrogenase (quinone), mitochondrial (Plasmodium falciparum (isolate 3D7)) (UniProt Q08210); assay: inhibition of P. falciparum DHODH – biochemical, C-terminal His tag, absorbance 600 nm, primary screen (AID 1175); conditions: PfDHODH enzyme, DCIP absorbance 600 nm; higher = more signal, called active from +8 up or from −8 down;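 note: recombinant parasite enzyme with a five histidine tag at its C terminus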
[5] = inhibition of PAO1 biofilm formation – strain PAO1, LB-PBS medium, absorbance 600 nm, primary screen (AID 1176); conditions: P. aeruginosa PAO1 growth/biofilm, A600, 12 h; higher = more signal
[6] = growth modulation of vineyard yeast isolate – strain RM11-1a, OD600, basal, 24 h, primary screen (AID 1177);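 note: cultures grown under basal conditions with no added stressor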; conditions: S. cerevisiae RM11-1a growth, OD600, 24 h; higher = more signal, called active from +8 up or from −8 down
[7] = growth of efflux-deficient E. coli DRC39 – strain DRC39, OD650, 24 h, E. coli filamentation inducers, primary screen (AID 1178);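 note: growth measured as culture turbidity by optical density at 650 nm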; conditions: E. coli DRC39 acrAB, higher = more signal, called active from +8 up or from −8 down
[8] = growth of efflux-deficient E. coli DRC39 – strain DRC39, OD650, 48 h, E. coli filamentation inducers, primary screen (AID 1179);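 note: screen aims at cell division blockers that make cells filament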; conditions: E. coli DRC39 delta-acrAB growth, higher = more signal, called active from +8 up or from −8 down
[9] = viability profiling in RPMI8226 myeloma cells – cell-based, resazurin fluorescence, basal, 24 h, PK04 Diversity Set, profiling panel (AID 1180); conditions: higher = more signal;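 note: RPMI8826 multiple myeloma cell line at 5000 cells per well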
[10] = molecular target: E3 ubiquitin-protein ligase XIAP (Homo sapiens) (UniProt P98170); assay: small molecules binding XIAP protein – biophysical, small-molecule microarray, fluorescence 635 nm, primary screen (AID 1181); conditions: higher = more signal;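 note: score merges 667 nm emission and signal to noise over triplicate slides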
[11] = tested on: XIP peptide (Xip251-270) binding; assay: XIP fragment 251-270 binding compounds – biochemical, small-molecule microarray, fluorescence 635/667 nm, 0.1 µg/mL protein, primary screen (AID 1182); conditions: fluorescent protein binding, 635 nm, higher = more signal, called active from +8 up or from −8 down
[12] = tested on: XIP peptide (Xip251-270); assay: compounds binding XIP fragment 251-270 – biochemical, small-molecule microarray, fluorescence 635/667 nm, 0.5 µg/mL protein, primary screen (AID 1183); conditions: fluorescence 635 nm, higher = more signal
[13] = blood-stage malaria parasite viability loss – strain 3D7, DAPI fluorescence, 100 nL, primary screen (AID 1184);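 note: parasites grown inside human red blood cells in medium with human serum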; conditions: P. falciparum 3D7 growth, 3 d, higher = more signal
[14] = molecular target: Homeobox protein Hox-A13 (Mus musculus) (UniProt Q62424); assay: disruptors of Hoxa13 oligonucleotide interaction – biochemical, fluorescence polarization, labeled oligonucleotide, primary screen (AID 1185); conditions: Hoxa13:DNA binding, 15 min, higher = more signal, called active from +8 up or from −8 down
Chain of Homeobox protein Hox-A13 (Mus musculus) (Q62424 whole entry, looked up): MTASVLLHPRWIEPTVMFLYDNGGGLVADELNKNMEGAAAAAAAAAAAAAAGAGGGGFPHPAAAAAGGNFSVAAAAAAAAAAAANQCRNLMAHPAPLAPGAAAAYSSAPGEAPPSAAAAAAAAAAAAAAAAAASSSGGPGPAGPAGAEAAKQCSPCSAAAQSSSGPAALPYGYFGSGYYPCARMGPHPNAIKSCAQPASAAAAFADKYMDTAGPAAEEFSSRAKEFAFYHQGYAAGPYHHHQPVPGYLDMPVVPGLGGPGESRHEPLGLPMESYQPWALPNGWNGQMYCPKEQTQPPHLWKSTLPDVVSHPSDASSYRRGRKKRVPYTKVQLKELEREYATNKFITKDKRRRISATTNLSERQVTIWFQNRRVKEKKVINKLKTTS

Chain of Dihydroorotate dehydrogenase (quinone), mitochondrial (Plasmodium falciparum (isolate 3D7)) (Q08210 whole entry, looked up): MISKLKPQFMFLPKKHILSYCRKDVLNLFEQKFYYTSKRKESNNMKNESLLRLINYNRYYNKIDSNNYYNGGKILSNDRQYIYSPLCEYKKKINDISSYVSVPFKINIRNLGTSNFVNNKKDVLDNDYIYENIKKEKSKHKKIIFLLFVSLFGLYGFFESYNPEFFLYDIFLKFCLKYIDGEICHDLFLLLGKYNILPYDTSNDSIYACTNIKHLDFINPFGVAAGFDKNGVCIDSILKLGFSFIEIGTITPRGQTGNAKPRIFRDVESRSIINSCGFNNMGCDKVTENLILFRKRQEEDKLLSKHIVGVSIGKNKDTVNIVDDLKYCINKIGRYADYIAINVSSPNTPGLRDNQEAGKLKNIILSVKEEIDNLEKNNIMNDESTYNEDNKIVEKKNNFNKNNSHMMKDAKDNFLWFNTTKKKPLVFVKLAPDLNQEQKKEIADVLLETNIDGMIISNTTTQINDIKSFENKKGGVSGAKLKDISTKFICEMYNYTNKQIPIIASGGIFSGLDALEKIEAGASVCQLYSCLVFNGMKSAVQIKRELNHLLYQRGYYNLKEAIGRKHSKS
Chain of E3 ubiquitin-protein ligase XIAP (Homo sapiens) (P98170 whole entry, looked up, the tested form may be a part): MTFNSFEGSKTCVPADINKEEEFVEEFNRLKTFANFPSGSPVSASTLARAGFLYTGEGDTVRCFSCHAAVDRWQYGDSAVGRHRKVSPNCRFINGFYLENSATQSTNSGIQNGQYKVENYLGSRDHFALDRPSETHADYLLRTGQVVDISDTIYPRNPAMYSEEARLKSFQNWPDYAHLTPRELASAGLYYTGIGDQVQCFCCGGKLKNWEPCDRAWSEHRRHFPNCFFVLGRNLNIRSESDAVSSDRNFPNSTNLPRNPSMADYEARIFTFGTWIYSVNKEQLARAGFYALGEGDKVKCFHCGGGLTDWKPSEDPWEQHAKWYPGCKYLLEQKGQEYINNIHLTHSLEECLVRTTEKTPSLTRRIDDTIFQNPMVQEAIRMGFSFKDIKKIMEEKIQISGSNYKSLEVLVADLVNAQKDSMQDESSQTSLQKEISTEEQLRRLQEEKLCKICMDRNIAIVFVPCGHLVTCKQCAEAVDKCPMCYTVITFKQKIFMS

Structure (SMILES) | z-score [1] | z-score [2] | z-score [3] | composite z-score [4] | z-score [5] | z-score [6] | z-score [7] | z-score [8] | z-score [9] | composite z-score [10] | composite z-score [11] | composite z-score [12] | z-score [13] | z-score [14]
CCOC(=O)[C@H](Cc1ccccc1)NC(=O)OC1CC(CCC2CC(CC)=NO2)OC2(CCCC(COC(=O)NCCC(C)C)O2)C1 (some centres undefined) | 0.239 | 0.633 (inactive) | 0.264 (inactive) | -0.133 (inactive) | 0.226 (inactive) | 0.136 (inactive) | 0.347 (inactive) | 0.205 (inactive) | 0.65 | -0.22 | 0.654 (inactive) | 0.527 | -1.04 | -5.07 (inactive)
CC(=O)OC[C@H]1O[C@H](C#Cc2ccccc2)C=C[C@@H]1OC(C)=O | -0.153 | -2.26 (inactive) | -5.37 (inactive) | -0.0765 (inactive) | -0.339 (inactive) | -0.14 (inactive) | 0.731 (inactive) | 0.414 (inactive) | -2.61 | -0.13 | -0.794 (inactive) | 0.823 | 0.0037 | -3 (inactive)
C=Cc1ccc([C@H]2N[C@H](C(=O)O)CC[C@@H]2C)cc1 | -0.869 | -0.366 (inactive) | -0.601 (inactive) | -0.13 (inactive) | -0.54 (inactive) | -0.649 (inactive) | 0.505 (inactive) | 0.296 (inactive) | -0.845 | -0.168 | -0.132 (inactive) | -0.0045 | 2.18 | -0.69 (inactive)
COc1cccc([C@H]2Oc3ccc(OC)cc3C(=NOC(C)CN3CCCCc4nc(C)c(C)cc43)[C@@H]2O)c1 (some centres undefined) | -0.621 | -0.951 (inactive) | -1.16 (inactive) | -0.695 (inactive) | 0.253 (inactive) | -0.0905 (inactive) | 0.597 (inactive) | 0.748 (inactive) | -1.16 | -0.0525 | 1.06 (inactive) | 0.195 | 0.25 | -4.68 (inactive)
CO[C@@H]1C=CCC(=O)N[C@@H](C)C(=O)OC[C@@H](OC)[C@H](C)CCCC(=O)OC[C@H]1C | 0.287 | -0.445 (inactive) | 0.719 (inactive) | -1.38 (inactive) | -0.479 (inactive) | -0.935 (inactive) | 0.853 (inactive) | 0.174 (inactive) | 1.58 | -0.269 | -0.203 (inactive) | 0.111 | 0.0984 | -0.313 (inactive)
CSCC[C@@H]1NC(=O)CC=C[C@@H](C)COC(=O)[C@@H](C)COC1=O | 0.414 | -0.739 (inactive) | 0.574 (inactive) | 0.0037 (inactive) | -0.708 (inactive) | -0.24 (inactive) | 0.422 (inactive) | -0.962 (inactive) | 0.249 | -0.0525 | -0.082 (inactive) | -0.318 | -0.866 | 0.572 (inactive)
